Measured values from PubChem BioAssay (NCATS).
Records with an inconclusive call do not appear. Active and inactive are the calls of the source. The call rests on the fitted dose curve; in most records, active means well fitted inhibition curve with a large enough effect; inconclusive means small, poorly fitted or top-dose-only effect; inactive means flat fitted curve, though single readings scatter.

Key:
Experiment in all cases: qHTS profiling for inhibitors of Plasmodium falciparum proliferation (AID 504749); further: nearly all actives have a fitted effect of over 60% in size
Details in all cases: P. falciparum in erythrocytes, SYBR Green DNA, 72 h; series mostly up to 28.7 µM
AA1029 = system: AA1029
How it was run: (§1)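 Fluorescence of SYBR Green-bound parasite DNA, read at 485/535 nm, served as the growth measure. Infected erythrocytes were cultured with compound 72 h; artemisinin (0.29 uM) and DMSO wells defined the normalization range.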

AS120 = system: AS120
How it was run: as §1

ATS189 = system: ATS189
How it was run: as §1

ATS95 = system: ATS95
How it was run: as §1

CP185 = system: CP185
How it was run: as §1

CP191 = system: CP191
How it was run: as §1

CP238 = system: CP238
How it was run: as §1

CP247 = system: CP247
How it was run: as §1

CP265 = system: CP265
How it was run: as §1

CP286 = system: CP286
How it was run: as §1

DFO2036 = system: DFO2036
How it was run: as §1

FAB9 = system: FAB9
How it was run: as §1

HB3 = system: HB3
How it was run: as §1

P94_40 = system: P94_40
How it was run: as §1

PAD = system: PAD
How it was run: as §1

PC15 = system: PC15
How it was run: as §1

PC49 = system: PC49
How it was run: as §1

TAB109 = system: TAB109
How it was run: as §1

TAB113 = system: TAB113
How it was run: as §1

TAB165 = system: TAB165
How it was run: as §1

Measured: Potency

CC(=O)OC1CC2CCC1(C)C2(C)C (stereo not given)
inactive: all assays above
